Laboratory results reported in PubChem BioAssay.
The source made the active and inactive calls. How the calls were made is not given here.

Molecular target: Pantothenate synthetase (Mycobacterium tuberculosis (strain ATCC 25618 / H37Rv)) (UniProt P9WIL5)
Test: Coupled enzyme confirmation of inhibitors against recombinant Mtb PanC (AID 375);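 further: 0% = full reaction with vehicle and 100% = no enzyme background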
Conditions: coupled enzyme assay; at 10 µM, stronger effect = higher value

Sequence of Pantothenate synthetase (Mycobacterium tuberculosis (strain ATCC 25618 / H37Rv)) (P9WIL5 whole entry, looked up): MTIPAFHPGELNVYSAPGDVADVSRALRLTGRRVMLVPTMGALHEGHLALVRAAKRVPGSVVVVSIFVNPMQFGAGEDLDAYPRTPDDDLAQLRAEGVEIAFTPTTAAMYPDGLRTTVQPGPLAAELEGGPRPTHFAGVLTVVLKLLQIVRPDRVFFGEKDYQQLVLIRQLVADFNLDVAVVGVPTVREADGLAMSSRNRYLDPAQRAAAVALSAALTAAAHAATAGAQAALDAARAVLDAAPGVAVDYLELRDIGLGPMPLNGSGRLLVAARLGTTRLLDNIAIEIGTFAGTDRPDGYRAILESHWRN

| Compound | inhibition |
| --- | --- |
| Cn1c(=O)cc(OCCCC(=O)Nc2ccc3c(c2)OCCO3)c2ccccc21 | 1% (inactive) |
| CCOC(=O)N1CCC(N2C(=O)c3ccccc3C2Nc2cccnc2)CC1 (stereo not given) | 4% (inactive) |
| O=C(CSc1nc2cc(S(=O)(=O)N3CCOCC3)ccc2o1)NC1CCCc2ccccc21 (stereo not given) | 0% (inactive) |
| CCOCCn1c(CN2CCN(CC)CC2)nc2c1c(=O)n(C)c(=O)n2C | 0% (inactive) |
| Cc1oc(-c2ccccc2F)nc1CS(=O)(=O)CC(=O)NCc1ccco1 | 0% (inactive) |
| O=C(/C=N/O)Nc1cccnc1 | 0% (inactive) |
| CSc1cccc(NC(=O)CN(C)S(=O)(=O)c2ccccc2)c1 | 0% (inactive) |
| Cc1nn(C(=O)c2ccoc2C)c(N)c1-c1ccccc1 | 2% (inactive) |
| CCOC(=O)N1CCN(c2cc3nccnc3cc2F)CC1 | 6% (inactive) |
| Cn1nnnc1SCC(=O)NCc1ccco1 | 5% (inactive) |
| CCS(=O)(=O)CCn1c([N+](=O)[O-])cnc1C | 7% (inactive) |
| CCOC(=O)c1[nH]c2cc(OC)c(OC)cc2c1NC(=O)C(C)N1CCN(Cc2ccccc2)CC1 (stereo not given) | 1% (inactive) |
| Cc1ccc(NC(=O)CN(C)S(=O)(=O)c2cccc3nsnc23)cc1Cl | 1% (inactive) |
| Cn1c2c(c(=O)n(C)c1=O)CN(CCCN1CCOCC1)CN2 | 0% (inactive) |
| CSc1ccccc1NC(=O)c1c(Br)cnn1C | 0% (inactive) |
| CCn1c(C(=O)N2CCCC(C(=O)NCCCc3ccccc3)C2)cc2sccc21 (stereo not given) | 0% (inactive) |
| C=CCSc1nnc(-c2ccccc2NC(C)=O)c(=O)[nH]1 | 0% (inactive) |
| CCN(CC)c1ccc(/C=N/n2nnnc2N)c(O)c1 | 6% (inactive) |
| Cc1cc(C)nc(SC2=CS(=O)(=O)c3ccccc32)n1 | 0% (inactive) |
| CCC1CCCCN1S(=O)(=O)c1ccc(C(=O)Nc2nnc(-c3cccs3)o2)cc1 (stereo not given) | 2% (inactive) |

| Compound | inhibition |
| --- | --- |
| O=C(/C=C/N1CCOCC1)c1ccc(-c2ccccc2)cc1 | 4% (inactive) |
| CCc1ccc2[nH]c(=O)c(C(c3nnnn3CC3CCCO3)N3CCN4CCCC4C3)cc2c1 (stereo not given) | 4% (inactive) |
| COc1ccc2c(c1)C(=O)N(c1ccccc1OC)C(=O)C2 | 0% (inactive) |
| O=C(CCCCn1c(=O)[nH]c2ccsc2c1=O)NCc1cccnc1 | 5% (inactive) |
| O=C(NC1CCS(=O)(=O)C1)c1c(NC(=O)C2COc3ccccc3O2)sc2c1CCCC2 (stereo not given) | 0% (inactive) |
| Cc1cc2cc(CCNC(=O)CC(C)C)c(=O)[nH]c2cc1C | 9% (inactive) |
| OCCNc1ncnc2c1c(-c1ccccc1)c(-c1ccccc1)n2Cc1ccco1 | 1% (inactive) |
| O=C(CSc1ncn[nH]1)c1ccco1 | 0% (inactive) |
| Cc1ccc(NC(=O)C2CCCN(S(=O)(=O)c3cnc[nH]3)C2)cc1F (stereo not given) | 0% (inactive) |
| COc1ccc(OC)c(C(=O)CSc2nc3ncccc3[nH]2)c1 | 0% (inactive) |
| COc1c(C(=O)Nc2c(C)n(C)n(-c3ccccc3)c2=O)ccc2ccccc12 | 0% (inactive) |
| Cn1c(=O)n(CC(=O)OCc2ccccc2)c(=O)c2c1nc1n2CCCN1C1CCCCC1 | 0% (inactive) |
| O=C(CCCN1CC=C(n2c(=O)[nH]c3ccccc32)CC1)c1ccc(F)cc1 | 0% (inactive) |
| CC1CCc2c(sc3c2C2=NS(=O)(=O)CCN2C=N3)C1 (stereo not given) | 2% (inactive) |
| CC(C)N(Cc1nc(-c2ccc(Cl)cc2)no1)C(=O)CN(C)S(=O)(=O)c1ccc(Cl)cc1 | 0% (inactive) |
| C1CCN=C(Nc2nc3c(s2)CCCC3)CC1 | 3% (inactive) |
| CCCCSCCCNC(=O)CS(=O)Cc1nc(-c2cccc(C)c2)oc1C (stereo not given) | 6% (inactive) |
| COc1cccc(-c2nc(CS(=O)(=O)CC(=O)N3CCN(c4ccccn4)CC3)c(C)o2)c1 | 5% (inactive) |
| COc1cc(NS(=O)(=O)c2cccc3nsnc23)c(C(=O)O)cc1OC | 0% (inactive) |
| O=C(OCC(=O)N1CCCCCC1)c1cccs1 | 0% (inactive) |
